Screens: PubChem, several laboratories
ssDAF-12 act: activates DAF-12 receptor from parasite S. stercoralis; HEK293 ssDAF-12/GRIP1 lit1-tk-luc reporter, luminescence; % of 3 µM dafachronic acid response; activation, % at 6.8 µM; AID 652126; actives 1% (n = 370,000);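 active means activation above the mean over all tested compounds plus 3 SD, cut at about 0.9% in these data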;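 further: 0% = DMSO-only wells and 100% = 3 µM delta7-dafachronic acid wells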
DAX1 inh-1: DAX1 (NR0B1) inhibition, primary screen; HEK293T StAR-luciferase reporter, SF-1/DAX-1 repression relief; inhibition, % at 6.8 µM; actives 1.1% (n = 370,000); AID 652010;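 active means inhibition above the mean over all tested compounds plus 3 SD, cut at about 3.6% in these data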;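 further: 0% = DAX-1 cells with DMSO and 100% = cells lacking DAX-1 with DMSO; higher inhibition means more luminescence from relief of DAX-1 repression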
Rev-erbA mod: modulates human Rev-erb alpha binding to DNA; AID 1259318; activity, % at 10 µM; actives 0.79% (n = 370,000); Rev-erbα–FITC-DNA binding, fluorescence polarization, 90 min;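 active means activity above about 14%, limit read from the data; passing the limit was not always enough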;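 further: 0% = DMSO wells with 35 nM protein and 100% = DMSO wells with 750 nM protein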
hcDAF12 agonist: activates DAF-12 receptor from parasite H. contortus; HEK293 hcDAF-12 lit1-tk-luc reporter, luminescence; 0% DMSO, 100% Δ7-dafachronic acid; activation, % at 6.8 µM; actives 1.4% (n = 370,000); AID 652067;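 active means activation above the mean of all tested compounds plus 3 SD, cut at about 5.5% in these data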;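 further: 100% = response to 3 µM Δ7-dafachronic acid high control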
DAX1 inh-2: inhibitors of human orphan nuclear receptor DAX1 (NR0B1); HEK293 Gal4-DAX1 luciferase reporter, luminescence; P51843; inhibition, % at 6.75 µM; actives 0.99% (n = 340,000);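 active means inhibition above the mean over all tested compounds plus 3 SD, cut at about 4.2% in these data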;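 further: 0% = DAX1-transfected cells with DMSO and 100% = empty-vector control cells with DMSO; inhibition shows as a rise in luminescence from relieved DAX1 repression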
Target sequence (P51843 207-470 limits assumed): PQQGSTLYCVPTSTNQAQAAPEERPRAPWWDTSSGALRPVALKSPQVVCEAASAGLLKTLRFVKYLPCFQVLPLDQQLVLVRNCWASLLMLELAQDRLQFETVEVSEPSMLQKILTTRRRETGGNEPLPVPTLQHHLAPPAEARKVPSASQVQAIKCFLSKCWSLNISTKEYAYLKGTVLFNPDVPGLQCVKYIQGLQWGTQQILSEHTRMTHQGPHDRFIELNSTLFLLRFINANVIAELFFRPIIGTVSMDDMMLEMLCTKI
hgDAF12 agonist: hgDAF-12 agonism, primary luciferase screen. HEK293 GAL4-hgDAF12 UAS-luciferase reporter, agonist luminescence; normalized to butyrate control. activation, % at 6.8 µM. actives 1.8% (n = 370,000);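 active means activation above a cutoff set at the mean of all screened compounds plus 3 SD, cut at about 10% in these data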;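 further: 0% = DMSO wells and 100% = sodium butyrate wells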
NR1D1 mod conf: Rev-erb alpha (human) modulation, hit confirmation; shares compounds with Rev-erbA mod; Rev-erb alpha FITC-DNA binding, fluorescence polarization, 90 min; activation, % at 25 µM; actives 61% (n = 3,000);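 active means activation at or above a set limit, or at least 3 SD above the negative control mean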;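 further: 0% = 35 nM protein with DMSO and 100% = 750 nM protein high control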
RORg counter: counter-screen for Rev-erb alpha modulators: RORgamma DNA binding. purified RORgamma protein-FITC-DNA binding, fluorescence polarization. AID 1259320. shares compounds with Rev-erbA mod. actives 8% (n = 910). IC50, µM;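 active means Compounds whose fitted half-maximal concentration for disrupting protein-DNA binding is below 10 micromolar; the record names Rev-erb in its text, so the target is in doubt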
Numbers without * were called inactive; i = inactive; nt = not tested or not shown. The list is not random: actives were taken first. Their share in the collection is about 4.8%.

SMILES	ssDAF-12 act	DAX1 inh-1	Rev-erbA mod	hcDAF12 agonist	DAX1 inh-2	hgDAF12 agonist	NR1D1 mod conf	others
COc1ccccc1N/C(N)=N/c1nc(CSc2ccc(C)cc2)cc(=O)[nH]1	-1	1	31*	-2	-1	-3	34*	RORg counter=>40
CCC(=O)Oc1ccc2c(c1)CCC1C2CC[C@@]2(C)C1CC[C@@H]2OC(=O)CC (stereo partly drawn)	nt	nt	-3	nt	nt	nt	nt
O=C(Nc1ccccc1)OCCN1CCCC12CCC(c1ccccc1)CC2 (stereo not drawn)	-1	nt	-6	-1	nt	3	nt
Nc1c(C(=O)Nc2ccccc2F)sc2nc(Cc3ccccc3)cc(C(F)(F)F)c12	-2	1	108*	-2	2	-2	81*
C[C@H]1[C@@H](OC(=O)NCc2ccc(Cl)c(Cl)c2)CC[C@@]23CCCN2C(=O)CCC[C@@H]13	-2	nt	2	-3	nt	-3	nt
C[C@@H](NC(=O)C[C@H]1CC[C@H]2[C@@H](COc3ccc(NC(=O)Nc4ccccc4)cc3C(=O)N2C)O1)c1ccccc1	-1	1	26*	-2	nt	0	20*
Cn1cc(/C=C/c2cc[n+](C)cc2)c2cc(F)ccc21	nt	nt	nt	nt	-2	nt	nt
OCc1cn(-c2ccccc2)nc1-c1ccc(-c2nn(-c3ccccc3)cc2CO)cc1	0	0	16*	-1	0	0	8
COC(=O)C1=CC(=O)C=C(OC)[C@@]12Oc1cc(C)cc(OC)c1C2=O	-2	-1	14	-2	nt	-9	nt
CCOC(=O)C1=C(C(=O)OCC)C2N(Cc3ccc(C#N)cc3)c3ccccc3[C@@]23C[C@@H](C(=O)OC)N(S(=O)(=O)c2c(C)noc2C)C3=N1 (stereo partly drawn)	-1	-1	5	-1	nt	0	nt
Cn1nc(C(=O)Nc2ccc(Br)cc2)cc1C(=O)Nc1ccc(Br)cc1	0	0	13*	1	1	0	6
O=C1OC(c2ccccc2)(c2ccccc2)c2ccsc21	-1	0	23*	0	1	-2	20*
CC(=O)c1ccc(-c2[nH]c3ccccc3c2CCN2C(=O)c3ccccc3C2=O)cc1	0	-1	11	0	-3	-4	nt
COc1ccc2c(c1)CN1CN(CC(C)C)S(=O)(=O)CC21 (stereo not drawn)	-1	-1	-3	0	nt	0	nt
COc1ccc(C(=O)c2ccc(OC)c(Br)c2)cc1Br	-1	0	113*	0	0	-5	77*	RORg counter=>40
O=C(NCc1ccco1)c1ccc(Cn2c(=O)c3ccccc3n(Cc3cccc(F)c3)c2=O)cc1	-1	0	53*	0	0	0	37*	RORg counter=i
CCOc1cc2[nH]c(=S)n(CCC(=O)N3CCc4ccccc4C3)c(=O)c2cc1OCC	-2	0	59*	0	1	0	62*	RORg counter=>40
CS(=O)(=O)NCCNc1cc(Cl)ccc1[N+](=O)[O-]	-1	0	17*	-1	0	-3	6
CCOC(=O)N1CCN(c2nc(-c3cccs3)cc(C(F)(F)F)n2)CC1	-2	0	22*	-1	-2	-3	9
Clc1ccc(-c2cc(-c3nnc4sc(Cc5cccs5)nn34)[nH]n2)cc1	-1	-1	0	-1	nt	-4	nt
O=C(Nc1ccc(S(=O)(=O)C(F)F)cc1)c1ccc2c(=O)n3c(nc2c1)CCC3	0	0	20*	1	-1	-3	9
Cc1cccc(NC(=O)NCc2ccc3[nH]c(C)cc3c2)c1	-1	1	-4	5	1	5	nt
Cc1ccc(C)c(OCc2cc(C(=O)N3CCN(C4CCCCC4)CC3)no2)c1	-1	1	6	3	1	3	nt
CC(=O)c1sc(NC(=O)c2ccc(Cl)cc2)nc1C	-1	1	26*	-1	3	-2	17
CCCCNc1c(-c2ccc(Sc3ccc(OC)cc3)cc2)nc2cc(C)ccn12	-2	-1	21*	-2	-1	1	11
SMILES	ssDAF-12 act	DAX1 inh-1	Rev-erbA mod	hcDAF12 agonist	DAX1 inh-2	hgDAF12 agonist	NR1D1 mod conf	others
CCc1cccc(NC(=O)Cn2c(=O)c3cccn3c3ccccc32)c1	-1	0	28*	0	0	0	15
O=C(Cn1nnc(-c2ccccc2)n1)N1CCCCC1	-1	1	-1	3	0	5	nt
COc1ccc2c(C)cc(SCC(=O)Nc3ncc(Cl)cc3Cl)nc2c1	0	0	119*	4	-1	-2	56*	RORg counter=>40
CCCCCCCCCCCCOC(=O)CS(=O)(=O)O	nt	nt	-8	nt	nt	nt	nt
NC(=O)c1cc2cc(Cc3ccccc3Cl)ccc2oc1=O	-2	-1	20*	-1	-1	0	17
CCN(CC)S(=O)(=O)c1ccc(N2CCCCC2)c(NC(=O)C2CSC3(C)CCC(=O)N23)c1 (stereo not drawn)	-2	-2	31*	-1	0	2	47*	RORg counter=>40
C[C@@H]1COc2cc(NCCO)ccc2S(=O)(=O)N1	-1	1	6	-1	nt	-1	nt
CCOc1ccc2nc(NC(=O)NC3CCCCC3)sc2c1	-1	0	1	0	0	-1	nt
COC(=O)[C@]12C[C@H](CC(=O)NCc3ccc(C)o3)C(=O)N(CCc3ccc(OC)c(OC)c3)C1=C[C@H](C1CCCC1)O[C@@H]2C	-1	0	1	1	nt	2	nt
O=C(Nc1nc(-c2cc3ccccc3oc2=O)cs1)c1ccc(Br)o1	-1	0	54*	0	1	0	31*
O=C(COc1ccccc1)NC(=S)Nc1ccc2c(c1)Cc1ccccc1-2	-1	0	77*	0	0	2	25*
O=C1c2cccc3c(O)ccc(c23)C(=O)N1Cc1ccco1	-1	2	36*	-2	1	3	37*	RORg counter=>40
Cc1ccc(-c2nc3ccc(Br)cn3c2Cc2cccc(Cl)c2)cc1	0	3	19*	0	nt	6	10
CC(=O)N[C@@H]1C[C@@H]2O[C@H](CO)CC[C@@H]2O[C@@H]1CCc1ccc(-c2ccc(F)cc2)cc1	-1	0	2	-3	nt	-3	nt
CCOC(=O)C1(Cc2ccccc2)CCCN(C(=O)C=C(C)C)C1 (stereo not drawn)	0	0	-1	3	1	3	nt
